Assay outcomes: PubChem BioAssay, The Scripps Research Institute Molecular Screening Center
Most compounds without a hit are left out; they make up all but 2.6% or so of the library.
PAFAH1B3 inh: inhibitors of human PAFAH1B3; inhibition, % at 3.39 µM; 340,000 compounds, 0.28% hits; AID 492972; Q15102; recombinant PAFAH1B3, FP-rhodamine probe, fluorescence polarization;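 active means inhibition above the screen-wide average of all tested compounds plus 3 SD, cut at about 25% in these data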;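 further: 0% = enzyme with DMSO only and 100% = wells lacking PAFAH1B3 protein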
PAFAH1B2 inh: PAFAH1B2 (human) inhibition; P68402; recombinant PAFAH1B2, FP-rhodamine activity probe, fluorescence polarization; inhibition, % at 3.39 µM; 340,000 compounds, 1.2% hits; AID 492953;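 active means inhibition above the mean of all tested compounds plus 3 SD, cut at about 24% in these data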;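 further: 0% = enzyme with DMSO and 100% = wells lacking PAFAH1B2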
PAFAH2 inh: inhibitors of human PAFAH2; 340,000 compounds, 0.99% hits; inhibition, % at 3.39 µM; AID 492956; recombinant PAFAH2, FP-rhodamine activity probe, fluorescence polarization; Q99487;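 active means inhibition above the mean over all tested compounds plus 3 SD, cut at about 30% in these data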;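 further: inhibitors block probe labeling of enzyme so polarization drops; 0% = enzyme with DMSO and 100% = wells lacking PAFAH2 protein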
pPAFAH FP inh: pPAFAH (human) enzyme inhibition; Q13093; recombinant pPAFAH, FP-rhodamine probe fluorescence polarization; inhibition, % at 3.39 µM; 330,000 compounds, 1.5% hits; AID 463082;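 active means inhibition above the mean inhibition across the screen plus 3 SD, cut at about 25% in these data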;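 further: inhibitors block binding of the rhodamine activity-based probe so polarization drops; 0% = enzyme with DMSO and 100% = wells lacking pPAFAH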
Target sequence (Q13093 whole entry, looked up): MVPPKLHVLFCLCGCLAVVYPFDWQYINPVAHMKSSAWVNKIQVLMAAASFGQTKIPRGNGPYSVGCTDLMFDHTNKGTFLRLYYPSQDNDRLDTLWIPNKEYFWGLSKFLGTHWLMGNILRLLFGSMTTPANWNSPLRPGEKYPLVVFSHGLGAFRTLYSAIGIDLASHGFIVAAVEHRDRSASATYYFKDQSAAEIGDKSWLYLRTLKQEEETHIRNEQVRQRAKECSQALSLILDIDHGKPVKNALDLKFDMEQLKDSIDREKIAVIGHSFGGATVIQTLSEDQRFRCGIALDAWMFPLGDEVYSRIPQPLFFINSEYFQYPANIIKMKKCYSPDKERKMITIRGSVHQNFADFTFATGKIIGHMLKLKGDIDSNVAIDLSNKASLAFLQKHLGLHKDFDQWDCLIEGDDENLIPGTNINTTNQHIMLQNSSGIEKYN
PKA-R2B activ: activates the human PKA-R2B holoenzyme complex; P22694+P31323; 340,000 compounds, 0.079% hits; activation, % at 11.4 µM; PKA-R2B holoenzyme dissociation, Cy5-IP20 fluorescence polarization; R2B truncated from residue 108, S112A mutant; 0% DMSO only, 100% 113 µM cGMP;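 active means activation above a cutoff set at the mean over all compounds plus 3 SD, cut at about 18% in these data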;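 further: higher means more holoenzyme dissociation and a rise in polarization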
PKA-R1A act: PKA-R1A complex activation | PKA-R1A dissociation, Cy5-IP20 fluorescence polarization; scaled: DMSO 0%, 113 µM cGMP 100% | 340,000 compounds, 0.083% hits | activation, % at 11.4 µM;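 active means percent activation above the mean of all tested compounds plus 3 SD, cut at about 19% in these data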;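 further: higher means more PKAc released from R1A so a rise in polarization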
An asterisk follows results filed as active; / = no result given.

SMILES | PAFAH1B3 inh | PAFAH1B2 inh | PAFAH2 inh | pPAFAH FP inh | PKA-R2B activ | PKA-R1A act
O=C(Nc1ccc(F)cc1)c1cccnn1 | 6.4 | 5.5 | 8.2 | 0.3 | 7.5 | 5.9
COc1cc(NC(=O)c2ccccc2)c(OC)cc1NC(=O)CN1C(=O)N(C)C2(CCCCC2)C1=O | 11.4 | 1.4 | 4.7 | / | -3.9 | -3.7
O=C(O)c1cc(NC(=O)c2ccc(Br)cc2)cc(NC(=O)c2ccc(Br)cc2)c1 | -4.3 | 29.6* | -10.3 | -15.1 | -13.1 | -8.6
CCc1ccc(OC)c(S(=O)(=O)Nc2ccc(Cc3ccncc3)cc2)c1 | 3.4 | 11.5 | -0.2 | 26.4* | -3.5 | -4.4
O=C(CSc1nc2ccccc2s1)NCc1cc([N+](=O)[O-])ccc1O | 1.5 | 28.6* | 6.2 | 10.7 | -10.4 | -1.4
COc1cccc(C(=O)NN2CCOCC2)c1 | 0.8 | -3.0 | 0.8 | 0.3 | -0.2 | 13.2
Cc1ccc(C(=O)OCC(=O)NC2CCCC(C)C2C)s1 (stereo not drawn) | / | / | / | / | 0.6 | 4.8
CC(=O)Nc1cccc(/C(C)=N/Nc2ccc(S(=O)(=O)Nc3ccccc3C(=O)O)cc2[N+](=O)[O-])c1 | 23.0 | 33.1* | 38.3* | / | -3.4 | 0.8
C/C=C/C=C/[C@H]1Cc2cc(O)cc(O)c2O1 | / | / | / | 35.8* | / | /
CC1=[N+](C)c2c(ccc3cccnc23)C1(C)C | -147.5 | -100.3 | -93.3 | / | 30.7* | 24.3*
CCCCn1c(NC(=O)c2ccccc2)c(C#N)c2nc3ccccc3nc21 | 59.4* | 44.4* | 55.4* | / | -11.7 | -0.8
COC(=O)[C@@]12CCCCN1[C@H](c1ccc(-c3cccc(Cl)c3)c(OC)c1)[C@H]1C(=O)N(C)C(=O)[C@H]12 | -7.0 | -0.6 | -5.5 | 6.1 | -11.5 | 3.7
O=C(COC(=O)C1CCC1)Nc1ccc(OC(F)F)cc1 | -2.9 | 4.1 | 15.9 | -1.4 | -0.1 | -5.5
COc1ccccc1NS(=O)(=O)c1cccc(-n2c(O)c(C=Nc3ccccc3C(=O)O)c3ccccc3c2=O)c1 | 6.4 | 7.2 | 83.0* | 30.2* | -7.0 | 0.7
C=CCn1c(SC2CCOC2=O)nc2sc(CC)cc2c1=O (stereo not drawn) | 4.3 | -3.6 | 10.0 | 27.4* | 6.1 | 6.1
CC(C)(c1ccc(O)c([N+](=O)[O-])c1)c1ccc(O)c([N+](=O)[O-])c1 | 1.3 | 26.0* | 0.6 | / | 1.4 | -3.7
O=C(COC(=O)COc1ccc(Br)cc1)NCCC1=CCCCC1 | -4.7 | 29.9* | -0.8 | 10.8 | -1.8 | -1.3
CC1CCCCC1NC(=S)NC(=O)c1cccs1 (stereo not drawn) | 0.4 | -0.5 | -0.4 | 2.6 | 6.1 | 0.3
CCOC(=O)Cn1nc2oc(=O)c(CCN3CCN(c4ccccc4OC)CC3)c(C)c2c1C | / | / | / | / | 0.0 | 10.7
COc1cc2c(cc1OC)C(Cc1ccc(O)cc1)NCC2 (stereo not drawn) | -4.2 | 1.1 | -9.5 | 1.4 | -4.8 | 5.4
Cc1ccc(-c2c3c(nc4sc(C(N)=O)c(N)c24)CCC3)cc1 | 4.5 | -7.2 | 0.0 | 28.3* | 6.3 | -5.0
O=C(NCC(c1ccco1)N1CCCC1)c1ccc(Cl)c(S(=O)(=O)N2CCc3ccccc32)c1 (stereo not drawn) | -5.6 | -6.0 | -3.4 | 7.0 | -5.8 | -5.8
Oc1ccc(/C=N/NC(=S)Nc2cccnc2)cc1O | 13.0 | 2.3 | 13.2 | 33.1* | 3.5 | 0.6
Cc1cc(=O)n2nc(N3CCCC(C(=O)NC4CCC(C)CC4)C3)sc2n1 (stereo not drawn) | 5.5 | -0.1 | 3.3 | -3.2 | 2.9 | -6.5
CCCC1(CCC)NC(=O)N(CC(=O)Nc2ccc3c(c2)OCCO3)C1=O | 6.5 | 2.4 | 8.7 | 0.7 | 0.0 | -8.8
SMILES | PAFAH1B3 inh | PAFAH1B2 inh | PAFAH2 inh | pPAFAH FP inh | PKA-R2B activ | PKA-R1A act
COc1cc(/C=C/C(=O)OCC(=O)N2CCC(Cc3ccccc3)CC2)ccc1O | 6.1 | -2.4 | 13.8 | 11.8 | -18.1 | -4.3
O=C(CN1C(=O)NC2(CCCC2)C1=O)NNC(=O)c1ccc(F)cc1 | 5.2 | 7.8 | 3.2 | 2.0 | 4.3 | 1.2
O=C(N/N=C/c1c[nH]c2ccccc12)c1ccc(O)c(O)c1 | 15.2 | 24.8* | 14.1 | 9.0 | 3.8 | 0.1
CCCc1cc(=O)[nH]c(SCC(=O)Nc2ccc(C)cc2)n1 | 4.5 | 5.2 | 3.9 | 1.1 | -8.3 | 2.3
Cc1[nH]c2ccccc2c1/C=N/NC(=O)c1cc(-c2cccs2)[nH]n1 | 22.0 | 10.8 | 14.2 | 26.8* | -16.1 | -9.5
O=c1[nH]c2cc(Cl)ccc2n1-c1ccccc1 | 4.5 | 1.4 | 7.2 | 28.5* | -1.3 | -8.2
